Screening results deposited in PubChem BioAssay by several laboratories.
PP5 primary – inhibitors of human protein phosphatase 5 (PP5) | purified PP5c, OMFP substrate fluorescence | inhibition, % at 6.7 µM | 320,000 tested, 0.18% active | AID 1987;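 active = inhibition above the campaign's mean inhibition across all tested compounds plus 3 SD, cut at about 9.5% in these data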
JMJD2C inh – blocks human GASC-1 demethylase activity; Q9H3R0; GST-JMJD2C(1-420) H3K9me3 demethylation, DELFIA europium; inhibition, % at 2.35 µM; 330,000 tested, 0.069% active; AID 2099;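 active = more than half of a compound's replicate wells show inhibition beyond 50%, single wells judged on their own value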;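 note: signal counts dimethyl H3K9 product captured on neutravidin plate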
Target sequence (Q9H3R0 1-420 limits assumed): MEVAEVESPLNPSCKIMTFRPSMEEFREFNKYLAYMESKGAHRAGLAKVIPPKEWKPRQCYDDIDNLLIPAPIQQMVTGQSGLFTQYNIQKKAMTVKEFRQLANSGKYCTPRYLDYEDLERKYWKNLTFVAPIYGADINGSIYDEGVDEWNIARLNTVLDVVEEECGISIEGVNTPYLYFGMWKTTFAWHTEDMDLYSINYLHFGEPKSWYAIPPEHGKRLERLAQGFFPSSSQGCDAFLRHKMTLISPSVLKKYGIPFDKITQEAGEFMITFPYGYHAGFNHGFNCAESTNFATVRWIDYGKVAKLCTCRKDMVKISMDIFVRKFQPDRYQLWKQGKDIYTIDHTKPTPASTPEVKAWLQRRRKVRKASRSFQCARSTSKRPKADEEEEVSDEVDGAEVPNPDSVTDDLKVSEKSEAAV
PG9 Ab binder – small molecules binding HIV-1 gp120 antibody PG9; TR-FRET gp120-PG9 antibody binding; 360,000 tested, 0.43% active; AID 624416; inhibition, % at 6.7 µM; in the data active = inhibition above about 8.5%
PP1 counter – blocks human PP1-alpha phosphatase, a PP5 counter-screen; purified PP1alpha, OMFP fluorescence; 320,000 tested, 0.9% active; AID 2235; P62136; inhibition, % at 6.7 µM;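 active = inhibition above the mean inhibition of all tested compounds plus 3 SD, computed separately for each screening campaign, cut at about 15% in these data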
proKLK7 act – activators of human kallikrein-7 zymogen. purified proKLK7, EDANS-DABCYL substrate fluorescence; 100% is mature enzyme control, 0% vehicle. activation, % at 7 µM. 370,000 tested, 0.9% active;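 active = activation above the mean of all tested compounds plus 3 SD, computed per campaign excluding outliers beyond control limits, cut at about 13% in these data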
Target sequence (P49862 whole entry, looked up): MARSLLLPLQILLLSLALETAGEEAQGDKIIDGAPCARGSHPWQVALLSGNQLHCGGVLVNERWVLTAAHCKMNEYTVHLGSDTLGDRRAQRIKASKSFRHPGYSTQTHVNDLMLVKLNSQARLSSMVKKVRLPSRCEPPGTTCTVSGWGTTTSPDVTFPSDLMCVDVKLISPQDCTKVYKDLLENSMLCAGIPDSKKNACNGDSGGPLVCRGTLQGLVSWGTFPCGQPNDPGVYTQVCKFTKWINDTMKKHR
NR1D1 modulator – modulators of human Rev-erb alpha DNA binding | activity, % at 10 µM | Rev-erbα–FITC-DNA binding, fluorescence polarization, 90 min | 370,000 tested, 0.79% active | P20393;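 active = activity above about 14%, limit read from the data; passing the limit was not always enough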
NR1D1 mod conf – Rev-erb alpha (human) modulation, hit confirmation; shares compounds with NR1D1 modulator; Rev-erb alpha FITC-DNA binding, fluorescence polarization, 90 min; activation, % at 25 µM; 3,000 tested, 61% active;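 active = activation at or above a set limit, or at least 3 SD above the negative control mean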
RORg counter – RORgamma DNA-binding activity, dose-response counter-screen | shares compounds with NR1D1 modulator | purified RORgamma protein-FITC-DNA binding, fluorescence polarization | IC50, µM | 910 tested, 8% active | AID 1259320;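 active = Compounds whose fitted half-maximal concentration for disrupting protein-DNA binding is below 10 micromolar; the record names Rev-erb in its text, so the target is in doubt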
Of the large screens only hits and unclear results are named; the others gave an inactive call (follow-up assays come after a bar, where shown). Hits are enriched below; roughly 2.8% of the tested compounds scored in any of these assays.

Cc1cc(Br)ccc1NC(=O)c1sc2ncnc(N3CCN(c4ccccn4)CC3)c2c1C	NR1D1 modulator 69 | NR1D1 mod conf inactive
COc1ccccc1C1C(C(=O)c2ccco2)=C(O)C(=O)N1c1cc(C)on1 (centres undefined)	none
COc1ccc(C)cc1NC(=O)c1sc2ncn(CC(=O)N3CCCCC3)c(=O)c2c1C	NR1D1 modulator 29 | NR1D1 mod conf 24
Cc1ccccc1CN(C)CCS(=O)(=O)c1cc(Cl)ccc1Cl	NR1D1 modulator 16.5 | NR1D1 mod conf inactive
COC(=O)Cc1nnn2c1[C@H](C)[C@H](c1ccccc1Br)OC[C@H](C)C2	none (no result: PP5 primary, JMJD2C inh, PP1 counter)
Cc1ccc(-n2nc(C)c3c(-c4cccs4)c(C#N)c(N)nc32)cc1	NR1D1 modulator 60.1 | NR1D1 mod conf 30.3
COc1ccccc1C(=O)Nc1nnc(S(=O)(=O)N2CCCCCC2)s1	none
Cc1cc(C)nc(SCc2ccc(Cl)cc2)n1	none
COc1cccc(C(=O)N[C@H](C(=O)N2CCC[C@H]2C(=O)NCc2ccccc2)C2CCCCC2)c1	none (no result: PP5 primary, JMJD2C inh, PP1 counter)
O=[N+]([O-])c1ccc(N=Nc2ccc(O)cc2O)cc1	NR1D1 modulator 36.7 | NR1D1 mod conf 23.4
C=CCSc1nc(-c2ccc3c(c2)OCO3)cc(C(F)(F)F)c1C#N	NR1D1 modulator 25 | NR1D1 mod conf 20
O=C(NCc1ccccc1Cl)c1ccc2c(=O)n(CCCN3CCCC3=O)c(=S)[nH]c2c1	NR1D1 modulator 29.1 | NR1D1 mod conf 18.5
CC(OC(=O)c1cc2c(ccc3ccccc32)oc1=O)c1nc2ccccc2s1 (centres undefined)	NR1D1 modulator 54 | NR1D1 mod conf 33 | RORg counter inactive
COc1cc(C(C)=O)ccc1Oc1ncnc2c1cnn2-c1ccc(F)cc1	NR1D1 modulator 25 | NR1D1 mod conf inactive
O=C1CCCc2nc(N3CCN(c4ccccc4)CC3)ncc21	NR1D1 modulator 24 | NR1D1 mod conf 18
O=C(CN1C(=O)C2CCCN2c2ncc(Cl)cc21)NCc1ccc2c(c1)OCO2 (centres undefined)	NR1D1 modulator 46 (no result: PP5 primary, JMJD2C inh, PP1 counter) | NR1D1 mod conf 36
CC[C@@H](CCC1CCCCC1)CN(c1ccccc1)S(C)(=O)=O	none (no result: PP5 primary, JMJD2C inh, PG9 Ab binder, PP1 counter)
COc1ccc(/C(C)=N/Nc2ccc(C(=O)O)cc2)c(OC)c1	none
COC(=O)C1=C(C)N(Cc2ccc(C(F)(F)F)cc2)C(=NCc2ccccc2)NC1c1cccc(Cl)c1 (centres undefined)	none (no result: PP5 primary, JMJD2C inh, PP1 counter)
Cc1cc(C)cc(Nc2nc3c(S(=O)(=O)c4ccccc4)nnn3c3ccccc23)c1	NR1D1 modulator 52.3 | NR1D1 mod conf inactive
COc1ccc(Cl)cc1CC1(C)C(=O)Nc2ccc(-c3ccccc3OC)cc21 (centres undefined)	NR1D1 modulator 49.5 (no result: PP5 primary, JMJD2C inh, PP1 counter) | NR1D1 mod conf 55.4 | RORg counter inactive
Cc1nn(-c2ccccc2)c2nc(N)c(C#N)c(-c3ccc(F)cc3)c12	none
CCOC(=O)c1c(NC2=NS(=O)(=O)c3ccccc32)sc2c1CCC(C)C2 (centres undefined)	NR1D1 modulator 41 | NR1D1 mod conf inactive
COC(=O)[C@]12C[C@H](CC(=O)NCc3ccc(OC)c(OC)c3)C(=O)N(Cc3ccc4c(c3)OCO4)C1=C[C@H](C(C)C)O[C@@H]2C1CC1	none (no result: PP5 primary, JMJD2C inh, PG9 Ab binder, PP1 counter)
CN(CC(=O)Nc1ccc(F)cc1)C(=O)COC(=O)CNC(=O)c1sc2ccccc2c1Cl	NR1D1 modulator 22.8 | NR1D1 mod conf inactive
Clc1cc(Cl)cc(CNC2CCC23CCCCC3)c1 (centres undefined)	none (no result: PP5 primary, JMJD2C inh, PG9 Ab binder, PP1 counter, proKLK7 act)
Cc1ccccc1NC(=O)CSc1nc(N)c(C#N)c(-c2cccs2)c1C#N	PG9 Ab binder 72, NR1D1 modulator 126 | NR1D1 mod conf 95
O=C(O)c1ccccc1C(c1ccccc1)c1ccccc1O (centres undefined)	NR1D1 modulator 54.4 (no result: PP5 primary, JMJD2C inh, PP1 counter) | NR1D1 mod conf 44.8 | RORg counter inactive
CCCn1c(=S)[nH]c2cc(C(=O)NCc3ccccc3OC)ccc2c1=O	NR1D1 modulator 36 (no result: PP5 primary, JMJD2C inh, PP1 counter) | NR1D1 mod conf 27
O=C1C(Cl)=C(NC2CCCCC2)C(=O)N1c1ccc(Cl)cc1	NR1D1 modulator 40 | NR1D1 mod conf inactive
Cc1cc(/C=C2\SC(=O)N(CC(=O)Nc3ccccc3F)C2=O)c(C)n1C	none
O=C(NN=Cc1ccccc1O)C(=O)Nc1ccc(F)cc1	none (no result: PP5 primary, JMJD2C inh, PP1 counter)
NC(=O)c1c(NC(=O)c2cccnc2)sc2c1CCCC2	none
O=C(O)c1c2c(nc3ccccc13)/C(=C/c1ccc(OC(F)F)cc1)CCC2	none
Cc1cc2oc(C(=O)Nc3ccc(S(=O)(=O)Nc4ncccn4)cc3)c(C)c2cc1Cl	NR1D1 modulator 22.2 (no result: PP5 primary, PP1 counter) | NR1D1 mod conf inactive
CC(=O)[C@H]1CCC2C3CC=C4C[C@@H](OC(=O)CCC(=O)O)CC[C@]4(C)C3CC[C@@]21C (some centres undefined)	none (no result: PP5 primary, JMJD2C inh, PG9 Ab binder, PP1 counter, proKLK7 act)
CCCc1cc(=O)oc2cc(OCC(=O)NCc3cccs3)ccc12	none
Cc1n[nH]c(=S)n(NC(=O)CC(=O)Nn2c(=S)[nH]nc(C)c2=O)c1=O	NR1D1 modulator 16 | NR1D1 mod conf inactive
COCCN1Cc2cc(C(=O)OC)c3c(c2C1=O)c1ccccc1n3S(=O)(=O)c1ccc(OC)cc1	none (no result: PP5 primary, JMJD2C inh, PP1 counter)
Cc1cc(OC(C)C(=O)NCc2cccnc2)c2c(C)c(Cc3ccccc3)c(=O)oc2c1 (centres undefined)	NR1D1 modulator 107 | NR1D1 mod conf 104 | RORg counter inactive
COC(=O)[C@]12C[C@H](CC(=O)NCc3ccc(C)o3)C(=O)N(Cc3ccc(Cl)cc3Cl)C1=C[C@H](C(C)C)O[C@@H]2C1CC1	none (no result: PP5 primary, JMJD2C inh, PG9 Ab binder, PP1 counter)
Cc1cccc(NC(=O)c2cc(NC(=O)c3ccco3)ccc2N2CCCCC2)c1	none (no result: PG9 Ab binder, proKLK7 act)
COc1ccccc1NC(=O)OC1CC2CC1[C@H]1CCCCN1[C@H]2C (some centres undefined)	none (no result: PP5 primary, JMJD2C inh, PG9 Ab binder, PP1 counter)
COC(=O)C1CN(Cc2ccccc2)CCS(=O)(=O)N1Cc1cn(Cc2ccccc2Br)nn1 (centres undefined)	none (no result: PP5 primary, JMJD2C inh, PG9 Ab binder, PP1 counter)
CCOC(=O)CSc1nc2cc(OC)ccc2cc1C#N	NR1D1 modulator 30 | NR1D1 mod conf 31
Cc1ccc(-c2cc(C(=O)NN=Cc3sccc3C)[nH]n2)cc1C	none (no result: PP5 primary, JMJD2C inh, PG9 Ab binder, PP1 counter)
Cc1ccccc1CN1[C@@H](C)[C@H](c2ccccc2)Oc2cccc(NCCc3ccccc3)c2S1(=O)=O	none (no result: PP5 primary, JMJD2C inh, PP1 counter)
CCCCOc1ccccc1C1C(C(=O)OC)=CN(CC)C=C1C(=O)OC	none
O=[N+]([O-])c1ccc(O)c(-c2cc(C(F)(F)F)nc(-c3ccccc3)n2)c1	NR1D1 modulator 133 | NR1D1 mod conf 159 | RORg counter 8
CCOC(=O)c1c(-c2ccc(C)s2)csc1NC(=O)c1cccs1	NR1D1 modulator 49.5 | NR1D1 mod conf 24.6
NS(=O)(=O)c1ccc(CCn2c(=S)[nH]c3ccc(F)cc3c2=O)cc1	PG9 Ab binder 36.7, NR1D1 modulator 58.1 | NR1D1 mod conf 39.7 | RORg counter inactive
